Bioassay records (PubChem)
HT1080-NT tox = kills 2HG-producing HT-1080-NT fibrosarcoma cells; AID 686970; HT-1080-NT fibrosarcoma viability, CellTiter-Glo ATP luminescence, 48 h; Potency, µM (series often up to 46.1 µM), inactives show at the highest dose activity, negative = less viability, actives largely listed as cytotoxic; 360,000 tested, 1.6% active;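 also: NT is the 2HG producing partner of a matched IDH1 knockdown line; 0% = DMSO-treated cells and -100% = media-only wells without cells; nearly all actives have a fitted effect of over 55% in size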
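Read-out is CellTiter-Glo luminescence after 10 minutes at room temperature, following 48 hours' compound treatment of HT-1080-NT cells (750 cells/well, RPMI, 5% FBS, 37 degrees C).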
KB-3-1 cytotox = kills parental KB-3-1 adenocarcinoma cells. KB-3-1 viability, CellTiter-Glo ATP luminescence, 72 h. Potency, µM (titrated, usually from 46.1 µM), usual class: cytotoxic. 400,000 tested, 1.4% active; also: nearly all actives have a fitted effect of over 60% in size
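Using CellTiter-Glo luminescence, growth of non-resistant KB-3-1 adenocarcinoma cells is assessed 72 h after pin-tool compound addition at 37 °C. Normalized responses across the concentration series yield fitted curves.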
DT40 TDP1 CPT = growth inhibition of DT40 Tdp1-/-;hTDP1 cells with camptothecin (screen for TDP1 inhibitors); chicken DT40 Tdp1-/-;hTDP1 cells + 20 nM CPT, ATP luminescence, 48 h; AID 686979; Potency, µM (series often up to 46.2 µM), without a hit: top-dose activity change, negative = growth inhibition, usual class: inhibitors; 420,000 tested, 12% active; also: nearly all actives have a fitted effect of over 55% in size
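Chicken DT40 Tdp1-/- cells complemented with human TDP1, 400 cells/well, exposed to compounds plus 20 nM camptothecin for at least 48 h at 37 C; viability read as ATP content by CellTiter-Glo luminescence.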
HT1080 IDH1KD tx = toxicity to HT-1080 IDH1 knockdown cells (counter line). HT-1080 IDH1 knockdown viability, ATP luminescence, 48 h. Potency, µM (highest dose often 46.1 µM), for the others: top-dose activity, negative = toxicity, actives largely listed as cytotoxic. 360,000 tested, 2% active. AID 686971;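 also: 0% = DMSO wells and -100% = cell-free medium wells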
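In this qHTS, HT-1080 cells depleted of IDH1 are exposed for 48 h at 37 °C to compound titrations. Toxicity is scored from CellTiter-Glo luminescence, with DMSO as full viability and medium alone as none.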
KB-V1 MDR tox = kills drug-selected multidrug resistant KB-V1 cells. KB-V1 MDR cells viability, CellTiter-Glo, 72 h. Potency, µM (doses to about 46.1 µM), most hits filed as cytotoxic. 400,000 tested, 3.4% active; also: nearly all actives have a fitted effect of over 60% in size
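KB-V1, DMEM (no phenol red) + 10% FBS; cpd pin-transferred, titration series; 72 h, 37 degrees C; CellTiter-Glo, luminescence. Data normalized, curve-fit.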
TDP1 cell noCPT = qHTS for Inhibitors of human tyrosyl-DNA phosphodiesterase 1 (TDP1): qHTS in cells in absence of CPT; 420,000 tested, 15% active; DT40 Tdp1-/- hTDP1 cells, no CPT, ATP luminescence, 48 h; Potency, µM (doses to about 46.2 µM), for the others: at the highest dose activity change, negative = growth inhibition, actives largely listed as inhibitors; also: nearly all actives have a fitted effect of over 55% in size
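Compound effects on proliferation are scored in DT40 Tdp1-/-;hTDP1 cells in the absence of CPT. ATP levels (CellTiter-Glo luminescence) are recorded after a ≥48 hr, 37 °C incubation.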
* hit, by the source's call; i = inactive; ? = inconclusive; · = no result given; [ ] = remark or other dose. A selection: hits, their analogues and other compounds. The true share with any hit is near 19%. Calls follow the shape of the dose curve; as a rule, active = well fitted curve in the direction sought with a large enough effect; inconclusive = small, poorly fitted or top-dose-only effect, or another doubt; inactive = no such curve, though single readings can be large; an effect the other way counts as inactive or inconclusive. Unless noted, % is scaled to controls: 0 for no effect and ±100 for the full control effect; potency is read from the fitted curve at half-maximal effect.

SMILES	HT1080-NT tox	KB-3-1 cytotox	DT40 TDP1 CPT	HT1080 IDH1KD tx	KB-V1 MDR tox	TDP1 cell noCPT
COc1ccc(CC(=O)Nc2ccccc2-c2ccccc2)cc1OC	-7%	?	16µM*	-9%	15µM*	21µM*
CN(Cc1ccc(Cl)cc1)C(CCc1ccccc1)C(=O)NC1CCCCC1 (stereo not given)	?	i	?	?	i	15µM*
Cc1ccc(S(=O)(=O)N2CCCOC2CNC(=O)C(=O)NCCC2=CCCCC2)cc1 (stereo not given)	-5%	?	?	-19%	2.9µM*	?
O=C(NC(c1ccc(F)cc1)c1ccc2ccccc2n1)C1CCN(CCOc2ccc(Cl)cc2Cl)CC1 (stereo not given)	?	?	16µM*	12µM*	?	?
CCCCC(C(=O)O)C(C)CC(=O)NNC(=O)c1ccco1 (stereo not given)	3%	i	7%	0%	i	5%
COc1cccc(N2CC(NC(=O)c3ccc(S(=O)(=O)N4CCCC4)cc3)CC2=O)c1 (stereo not given)	·	·	-13%	·	·	-28%
Cc1ccc(-c2nn(-c3ccc(F)cc3)cc2C(=O)N2CCN(C3CCS(=O)(=O)C3)CC2)cc1 (stereo not given)	13%	i	-12%	-1%	i	-26%
Cc1cc(C)cc(NC(=O)c2cc(S(=O)(=O)N3CCOCC3)cn2C)c1	·	·	8%	·	·	-12%
COc1cc(/C=C2\CC/C(=C\c3cc(OC)c(O)c(OC)c3)C2=O)cc(OC)c1O	4.1µM*	16µM*	6.5µM*	4.1µM*	?	5.8µM*
O=C(COc1ccc(S(=O)(=O)N2CCCCC2)cc1)N1CCCC1	3%	i	2%	1%	i	-3%
CCOC(=O)C1(C)CCCN(C(=O)Cc2ccc3ccccc3c2)C1 (stereo not given)	-8%	i	29µM*	-16%	i	9.2µM*
Cc1ccc2nc(NC(=O)CSc3nccn3Cc3ccccc3)sc2c1	·	i	26µM*	·	i	?
CCOC(=O)C1CCCN(C(=O)c2ccc(Cn3c(=S)[nH]c4cc(C(=O)OC)ccc4c3=O)cc2)C1 (stereo not given)	0%	i	?	-25%	?	26µM*
CCCCC/C=C\C/C=C\C/C=C\C=C\[C@@H](O)CCCC(=O)O	·	·	5%[0.628 µM]	·	·	-12%[0.628 µM]
Cc1cccc(C)c1NC(=O)C1(N(Cc2ccco2)C(=O)CC2NC(=O)NC2=O)CCCC1 (stereo not given)	6%	i	-7%	2%	i	-13%
NC1=NC[C@@H](Cc2ccc(O)cc2)N1CCc1cc(C(F)(F)F)cc(C(F)(F)F)c1	0%	i	?	-3%	i	21µM*
Cc1ccc2nc(-c3ccsc3)c(Nc3ccc(C(C)C)cc3)n2c1	·	i	-19%	·	?	-9%
Cc1ccn2c(NC3CCCCC3)c(-c3cccc(SC4CCCCC4)c3)nc2c1	?	?	16µM*	?	?	8.2µM*
COc1ccc(Cn2cc(CN3CC(N4CCN(CCN(C)C)CC4)CS3(=O)=O)nn2)cc1 (stereo not given)	11%	i	-2%	9%	i	-18%
O=P(Cc1ccncc1)(c1ccccc1)c1ccccc1	12%	i	-1%	17%	i	-2%
CCOc1ccccc1C=NN=Cc1ccccc1O	1%	i	-17%	1%	i	-24%
CCN(CC)S(=O)(=O)c1ccc(/C=C/C(=O)Nc2ccc(F)cc2F)cc1	-3%	?	?	-20%	i	13µM*
COc1ccccc1-c1nc(SCC(=O)Nc2ccccc2)n[nH]1	-1%	i	-24%	-9%	i	-20%
COc1ccc(-c2cnc(C)o2)cc1S(=O)(=O)Nc1c(C)cc(C)cc1C	·	i	16µM*	·	i	23µM*
CCN(CC)CCNc1cccc2sc3ccccc3c(=O)c12	-3%	i	23µM*	-14%	?	18µM*
SMILES	HT1080-NT tox	KB-3-1 cytotox	DT40 TDP1 CPT	HT1080 IDH1KD tx	KB-V1 MDR tox	TDP1 cell noCPT
O=C(Nc1ccc(Oc2ccccc2)cc1)c1csc([C@@H]2C[C@H](O)[C@@H](CO)O2)n1	?	i	?	2.6µM*	i	?
Cc1cccc2cc(CN(Cc3cccs3)S(=O)(=O)c3ccc4c(c3)OCCO4)c(=O)[nH]c12	-2%	?	?	-19%	5.2µM*	23µM*
COc1ccc(N(CC(=O)N2CCc3ccccc32)S(=O)(=O)c2c(C)noc2C)cc1	-4%	?	?	-20%	10µM*	?
COc1ccc(-c2nc3c4ccccc4n(CC(=O)N4CCN(c5ccccc5F)CC4)c(=O)n3n2)cc1	·	i	?	·	i	?
Cc1oc(-c2ccc(F)cc2)nc1CN(Cc1ccccn1)CC1CCCO1 (stereo not given)	0%	i	?	-12%	?	29µM*
Cc1ccc(C(C)(O)CS(=O)(=O)Cc2ccccc2Cl)cc1 (stereo not given)	3%	i	-12%	3%	i	1%
COc1ccccc1C(CNC(=O)CNC(=O)c1ccc(C)c(C)c1)N1CCCC1 (stereo not given)	-5%	i	-5%	1%	?	-12%
CCn1cc(C(=O)N2CCN(c3cccc(Cl)c3)CC2)c(=O)c2cc(S(=O)(=O)N3CCCCC3)ccc21	·	?	-10%	·	i	1%
CCCCCCN1CCN(C2CN(CCc3ccccc3)S(=O)(=O)C2)CC1 (stereo not given)	0%	i	?	4%	i	16µM*
CC1=C(c2ccc(C)c(C)c2)S(=O)(=O)N(Cc2ccc(C(=O)NCc3cccc(C)c3)cc2)C1=O	·	i	?	·	i	?
CCCCCCCCN1C(=O)[C@H](CC(=O)NCCC(C)C)C[C@@]2(C(=O)OC)CC(C)(C)CC=C12	-14%	i	?	-14%	?	?
O=c1oc2ccc(Cl)cc2cc1-c1nc(-c2cccs2)no1	·	·	-2%	·	·	-1%
CCC(C)c1ccc(-c2cc(C(=O)OCC(=O)Nc3cc(C)on3)c3ccccc3n2)cc1 (stereo not given)	-1%	i	?	-23%	i	16µM*
CC(=O)C1=C(c2ccc(Br)cc2)N(C(C)=O)n2c(nnc2C2CCCCC2)S1	·	·	5%	·	·	?
COc1cc2c(cc1OC)C(=O)CCC2	9%	i	15µM*	9%	i	16µM*
